# From PubChem BioAssay
# Sampled rows, rich in hits. Any-hit rate of the full collection: about 3.8%.
# HSF1 inh: HSF1 inhibition. AID 2098. activity change, negative = inhibition, % at 7.5 µM (by protocol). NIH3T3-HGL HSE-luciferase, MG132-induced, luminescence 8 h; stronger effect = lower value. hit rate 0.77% among 300,000;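 active means more than half of replicate wells show activity change below -50%, luminescence cut by over half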;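 further: luciferase reports HSF-1 transcriptional activity via heat shock element; 0% = median of DMSO wells and -100% = zero luminescence signal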
# HSP90 inh: blocks HSP90-mediated luciferase refolding in reticulocyte lysate; Rabbit reticulocyte lysate, luciferase refolding luminescence, 3 h; inhibition, % at 5.6 µM; hit rate 0.91% among 290,000;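 active means inhibition above the screen-wide mean plus 3 SD, computed separately per campaign, cut at about 16% in these data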;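 further: 0% = DMSO wells and 100% = 60 µM geldanamycin wells; inhibitors lower the luminescence because luciferase stays unfolded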
# Hsp70 act: transcriptional activators of Hsp70 | HeLa Hsp70 promoter luciferase reporter, luminescence; scaled: vehicle 0, proteasome-inhibitor control 100% | activation, % at 10 µM | hit rate 0.04% among 200,000 | AID 1203;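 active means activation above the mean across all tested compounds plus 3 SD, cutoff set per campaign, cut at about 5.5% in these data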;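 further: 100% = MG132 at 30 µM as the positive control and 0% = DMSO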
# HSF1 activator: increases HSF-1 driven luciferase reporter signal. AID 504408. NIH3T3-HGL HSF-1 luciferase reporter, MG132, 8 h; 100% = twice DMSO control signal. activation, % at 9 µM. hit rate 1.7% among 300,000;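 active means mean replicate activation of at least 50% with a set share of replicates each reaching 50%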;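 further: 0% = median of the neutral control wells and 100% = twice that signal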
# pCIP destab: p/CIP protein destabilization. F442A p/CIP-EGFP cells, EGFP fluorescence, 16 h. decrease of EGFP signal, % at 10 µM. AID 1984. hit rate 0.01% among 290,000;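 active means EGFP signal decrease of at least 30% at 10 µM or well 3 SD below plate mean, unless failing retest; inactive means the rest, including hits failing retest or dose response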
# NALP1 inh: NALP1 inhibition | hit rate 0.61% among 280,000 | S. cerevisiae NALP1/ASC/caspase-1 growth, X-gal OD620, 72 h | inhibition, % at 10 µM; in the data active means inhibition mostly above about 24%, no sharp cut-off; inactive means mostly below about 32%
# Starred values were filed as active, the others as inactive; · = no result given.
SMILES,HSF1 inh,HSP90 inh,Hsp70 act,HSF1 activator,pCIP destab,NALP1 inh
COc1ccc(/C=C/C(=O)c2ccc(O)cc2)cc1CN1CCOCC1,23,-1,0,35,4,12
CCCCN(C(=O)c1cccc(S(=O)(=O)N2CCCCC2)c1)C1CCS(=O)(=O)C1 (stereo not drawn),-3,-4,·,2,-3,13
Oc1ccccc1-c1nnc(-c2ccc(C(F)(F)F)cc2)o1,-63*,-2,0,-71,-12,8
Cc1[nH]c(C)c(S(=O)(=O)N2CCN(c3ccccc3F)CC2)c1C(=O)N1CCCC1,0,2,·,-7,0,2
Cc1cc(C)n(-c2cc(=O)n(C)c(=O)n2C)n1,17,0,0,67*,0,10
CCCCN(C(=O)c1ccc([N+](=O)[O-])s1)c1c(N)n(CCCC)c(=O)[nH]c1=O,-62*,·,·,-70,·,·
O=C(CN1CCCCCC1)Nc1ccccc1C(=O)Nc1ccccc1,7,·,·,20,·,·
O=S1(=O)Nc2c(ccc3cccnc23)-c2ccccc21,142,1,0,158*,-22,12
CCOc1ccc(/C=C/C(=O)c2ccccc2)cc1OC,32,-1,0,63*,-14,47
O=C(CNC(=O)c1ccccc1Cl)OCC(=O)N1CCc2ccccc21,27,-4,0,55*,-7,13
CN(CC(=O)NCc1ccccc1F)S(=O)(=O)c1ccc(Cl)cc1,-4,-2,·,1,2,10
Fc1ccccc1-c1nc2nc3ccccc3nc2n1CC1CCCO1 (stereo not drawn),21,0,·,63*,3,20
COc1ccccc1C(=O)NCCCNC(=O)c1cccnc1,-5,-1,·,7,-3,0
O=C(O)c1cc2nc3c(c(C(F)(F)F)n2n1)CCc1ccccc1-3,1,-1,0,-14,-9,23
Cc1nccn1CCCNC(=O)C1CCC(=O)N(Cc2ccccc2F)C1 (stereo not drawn),-1,3,·,-10,-1,-78
CSc1sc(C(=O)Nc2ccc(F)cc2F)c2c1C=CCC2,45,-7,·,72*,1,·
Cc1ccc(N2C(=O)C3CC(c4ccccc4)=C4C5C=CC(C6C(=O)N(c7ccc(C)cc7C)C(=O)C56)C4C3C2=O)c(C)c1 (stereo not drawn),40,8,0,88*,2,17
Cc1ccc(S(=O)(=O)Nc2cccc3cccnc23)c([N+](=O)[O-])c1,161,6,·,220*,-6,-7
O=C(N/N=C/c1cn(-c2cccs2)nc1-c1ccccc1)c1ccccc1Cl,22,3,0,59*,-2,24
COc1cc(C2C(C#N)=C(N)OC3=C2C(=O)CCC3)c([N+](=O)[O-])cc1OC (stereo not drawn),-77*,2,0,-83,4,4
COc1ccc(NC(=O)CCc2nnc3ccc(NCc4ccc5c(c4)OCO5)nn23)cc1,23,5,·,66*,-18,16
CC(C)c1ccc(OCc2ccc(C(=O)N(C)C)o2)cc1,24,12,·,40,-6,23
COc1ccc(C(=O)Nc2ccc(N3CCCC3)cc2)cc1,7,2,0,12,1,-11
COC(=O)Nc1c(-c2ccccc2)nc2ccc(Cl)cn12,-6,-6,·,-5,-13,-1
CSc1nc2c(c(=O)[nH]1)C(c1cccc(Cl)c1)CC(=O)N2 (stereo not drawn),1,3,0,10,13,13
O=C(CNC(=O)[C@@H]1Cc2ccccc2CN1)Nc1ccc2c(c1)OCCO2,-52*,2,·,-52,-7,28
COc1ccccc1-c1nnc(Nc2nc3c(OC)cccc3s2)o1,125,1,0,214*,-8,-70
Cc1ccc(/C=C/C(=O)Nc2nccs2)o1,33,4,0,62*,-3,36
CCc1ccc(OCC(=O)O/N=C(\N)c2ccccn2)cc1,30,6,·,64*,-10,·
CC(=O)Nc1cccc(Oc2ccc3c(c2)C(=O)NC3=O)c1,17,0,·,29,-2,10
